# Experimental data reported in ChEMBL document CHEMBL3988442, “University of Dundee, Small-Polar-MMV Screening Library” (2021).
# Out of some 48,000 compounds screened, about 13,000 (27%) showed an effect of 50% or more. Some of the results follow.
# Tested on: Wolbachia pipientis
# Assay: Anti-Wolbachia Cell-Based Screen
# Assay type: functional
# Set-up: scale not given: in the data most compounds retested in dose-response had high values
# Conditions: 5 µM
row,Compound,Percent Effect
1,CC(=O)N1CCC(N[C@@H]2CC[C@@H]2NS(=O)(=O)c2cccnc2)CC1,-3.734%
2,COc1cc2nc(NCc3scnc3C)nc(N)c2cc1OC,7.61%
3,O=C(CC1CCCC1)N1CCCC1c1nc(O)cc(-c2ccccn2)n1 (stereo not given),-10.15%
4,COc1ccnc(N2CCCN(Cc3ncc(C(C)C)o3)CC2)n1,-1.774%
5,CCOc1ccc(CN(CCC#N)CCN2CCOCC2)cc1OC,119.9%
6,CCN1C(=O)C(c2ccccc2)CC12CCN(S(C)(=O)=O)CC2 (stereo not given),-8.52%
7,Cc1noc(C(C)N2CCC(c3nc4ccccc4[nH]3)CC2)n1 (stereo not given),-1.749%
8,CCOc1nnc(CN(CC)CC(=O)NC(C)C)s1,101.2%
9,COCc1nc(CNC(=O)c2cc(C)c(C)[nH]c2=O)no1,-2.692%
10,COCCC(=O)N1CCc2c(CNc3ncccn3)cncc2C1.Cl,-6.28%
11,Cc1cc(C(F)(F)F)nc(CCNC(C)Cn2cncn2)n1 (stereo not given),108.9%
12,Cl.O=C(NCCn1nc(C2CCNC2)c2cccnc21)c1ccccc1 (stereo not given),112%
13,Cn1cc(CN2CCc3c(cnc(-c4ccccc4)c3C(=O)O)C2)cn1.O=C(O)C(F)(F)F.O=C(O)C(F)(F)F,-3.13%
14,C1CCC(CSc2nnnn2C2CC2)OC1 (stereo not given),-5.592%
15,Cc1c[nH]c(CN2CCOC(c3ccc(F)cc3)C2)c(C)c1=O (stereo not given),1.733%
16,Cc1ccc(N2CCCC(N(C)Cc3cc(C)on3)C2)nn1 (stereo not given),-10.05%
17,Cc1nc(CN2CCC(N(C)Cc3nnc(C4CC4)n3C)C2)oc1C (stereo not given),102.1%
18,CCOCCNCC1CCN(CCO)CC1,-14.57%
19,COc1ccc(Cc2ncc3c(n2)CN(C(=O)C(C)(C)OC)C3)cc1,70.44%
20,O=C(CCNC(=O)c1ccoc1)Nc1ccccc1F,-1.29%
21,O=C(O)C(F)(F)F.O=C([C@@H]1COC[C@H]2CN(C3CCOCC3)C[C@H]21)N1CCOCC1,8.462%
22,CC(=O)N(Cc1noc(C)n1)C1CCN(Cc2ccon2)C1 (stereo not given),2.71%
23,CCC(C)(C)n1nnnc1C(c1cccs1)N1CCc2ccccc2C1 (stereo not given),110.2%
24,Cn1cc(-c2ncnc3c2CCN(CC2CCOC2)CC3)cn1.O=C(O)C(F)(F)F (stereo not given),97.72%
25,CNC(=O)NC(=O)CN1CCCC(Cc2ccccc2OC)C1 (stereo not given),-10.54%

row,Compound,Percent Effect
1,COc1ccccc1Oc1ncccc1CNC(=O)C(O)C(F)(F)F (stereo not given),-1.797%
2,Cc1ccc(N2CCO[C@H]3CN(C(=O)c4cccc(C)n4)C[C@H]32)nn1,104.4%
3,CC(C)CCC(=O)Nc1ncn(CC(=O)N2CCCCCC2)n1,-19.43%
4,COC(=O)[C@@H]1C[C@@H](O)CN1Cc1ccn(-c2ccc(F)cc2)n1,-13.47%
5,CCN(Cc1ccccc1)c1ncnc2c(C)nn(CC)c12,90.55%
6,CC(C)N(C)[C@@H]1CCN(Cc2nccs2)[C@H]1Cc1ccncc1.O=C(O)C(F)(F)F.O=C(O)C(F)(F)F.O=C(O)C(F)(F)F,-17.48%
7,CC(=O)NCCC(=O)NCc1ccc(Br)cc1Cl,-2.805%
8,Cc1ccc(=O)n(CC(=O)N2CCCC(c3nc(C)c(C)s3)C2)n1 (stereo not given),-3.398%
9,Cn1cc(CN2C[C@H]3CCC[C@@H](CNc4nccn4C)[C@H]3C2)cn1.O=C(O)C(F)(F)F,-10.56%
10,Cl.NCc1cc(-c2ccccc2)n2nccc2n1,106.1%
11,COCCN1CCOCC12CCN(c1nccs1)CC2.O=C(O)C(F)(F)F,44.08%
12,Cn1cc(CNC2CCc3c(ccc(=O)n3Cc3ccncc3)C2)cn1.O=C(O)C(F)(F)F.O=C(O)C(F)(F)F (stereo not given),101.4%
13,Cc1ccccc1SC1CCN(C(=O)CCCS(N)(=O)=O)CC1,85.51%
14,O=C(O)C(F)(F)F.O=C([C@H]1CC[C@@H]2[C@@H](CCN2Cc2nccs2)O1)N1CCOCC1,110.8%
15,COCCN(CC1CCCO1)C(=O)CCNC(=O)c1ccccc1F (stereo not given),6.163%
16,c1nc2n(n1)CC(NCc1csc(-c3ccsc3)n1)CC2 (stereo not given),-11.03%
17,Cc1nc(CN2C[C@@H]3CN(C(=O)c4ccoc4C)C[C@@H]3C2=O)cs1,-24.28%
18,c1ccc(-c2ncn(CCCN3CCOCC3)c2-c2ccncc2)cc1,-9.931%
19,COc1ccc(C(=O)N2C[C@@H](CN3CCCC3)[C@@H](CO)C2)c(C)c1,5.26%
20,CS(=O)(=O)N1CCOCC2(CCN(c3cnccn3)CC2)C1,-8.044%
21,Cc1cnn(CC2CCCN2C(=O)c2csc(C(C)C)n2)c1 (stereo not given),113.9%
22,CN1C[C@H](O)[C@]2(CCN(C(=O)COc3ccccc3)C2)S1(=O)=O,115.7%
23,COCCC(=O)N[C@H]1CN(c2nc(C)c3c(n2)CCCC3)C[C@@H]1C1CC1,40.93%
24,Cc1ccc(C(C)NC(=O)Cc2c(C)nc3c(c2C)c(=O)[nH]n3C)o1 (stereo not given),-8.138%
25,COc1ccnc(NC(=O)CSCc2cccnc2)c1,1.726%

row,Compound,Percent Effect
1,CN(CCc1nc2cc(Cl)ccc2[nH]1)C(=O)c1ncn[nH]1,8.261%
2,COCC(=O)N1Cc2nccn2CC(Cn2ncccc2=O)C1 (stereo not given),110.2%
3,COc1ccc(C(C)Nc2ncc(C(N)=O)cc2Cl)c(OC)c1 (stereo not given),7.521%
4,CCN1C(=O)CCC12CCN(S(=O)(=O)c1ccc(C#N)cc1)CC2,5.403%
5,O=C(NC1CCC1)[C@@H]1CCO[C@@H]2CCN(CCc3ccccc3)C[C@H]21.O=C(O)C(F)(F)F,10.39%
6,CN(C)c1ccc(CN2CCN(c3ccc(C#N)cc3)C(=O)C2)cn1,27.75%
7,O=C(c1scc2c1OCCO2)N1CCC(Cc2cccc(CO)c2)C1 (stereo not given),-12.67%
8,Cc1cc(C)n(Cc2ccc(-c3noc(C(=O)NC[C@@H](C)O)n3)cc2)n1,107.8%
9,Cc1ccc(CNC2CC3(CCN(CCO)CC3)c3ccccc32)s1.O=C(O)C(F)(F)F.O=C(O)C(F)(F)F (stereo not given),107.2%
10,CCCc1cc(=O)[nH]c2nnc(SCC(=O)NCCc3ccccc3)n12,12.93%
11,NC(=O)CCn1cc(CNCCCc2ccncc2)c2ccccc21,-11.7%
12,CN(Cc1cnn(C)c1)C(=O)CN1CCCC(Cn2cncn2)C1 (stereo not given),99.58%
13,Cn1ccc(-c2cc(C(=O)N3CCC(O)CC3)c3ccccn23)n1,101.1%
14,Cc1occc1C(=O)N1Cc2nccn2CC(CN2CCOCC2)C1.O=C(O)C(F)(F)F (stereo not given),-15.88%
15,Cc1c(F)cc(C(=O)NCC(F)(F)F)cc1NCC(=O)N(C)C,4.918%
16,CCC(=O)Nc1ccccc1Sc1nc(Br)nn1C,107.5%
17,CN1CCc2ccc(NCc3cccs3)cc2C1=O,-3.883%
18,Cc1cccn2c(=O)cc(CN3CCCCC3Cn3cncn3)nc12 (stereo not given),-0.6189%
19,CNC(=O)CN(C)S(=O)(=O)c1c(Br)cc2[nH]c(=O)oc2c1Cl,-6.435%
20,CC(NC(=O)N1CCC(OCc2ccccc2)CC1)c1nncn1C (stereo not given),-3.035%
21,CC(C)N1CCOC[C@H]1c1nc(C(C)(C)C)c[nH]1,-12.91%
22,COCCn1ccnc1CN1CCc2[nH]cnc2C1c1cnn(C)c1C (stereo not given),99.98%
23,CN(C)C(=O)CS(=O)(=O)Cc1cc(Cl)c2c(c1)OCCO2,128.9%
24,C1CC(NCc2nc(C3CC3)no2)CN(Cc2noc(C3CC3)n2)C1 (stereo not given),4.824%
25,CCc1nc(C)c(CN2CCOC(Cc3ccccc3Cl)C2)[nH]1 (stereo not given),16.37%

row,Compound,Percent Effect
1,c1csc(-c2nc(CNC3CCc4ncnn4C3)cs2)c1 (stereo not given),-10.85%
2,OCCNC1CSCCc2ccccc21 (stereo not given),-7.147%
3,CC(c1ccc(Cl)cc1)N1CCN(CCCS(N)(=O)=O)CC1 (stereo not given),8.4%
4,CSCC1CCCN1CCc1ccncc1 (stereo not given),7.935%
5,Cc1ccc(OCC(=O)NS(=O)(=O)Cc2ccccc2)cc1,1.419%
6,Cc1cccnc1NC(=O)CSc1ccc2c(c1)OCCO2,-1.464%
7,CC(=O)NCCNC(=O)N(C)Cc1ccc2c(c1)OCCO2,1.28%
8,Cc1cc(F)ccc1C(=O)N1CCN(C)C2(CCC(=O)N(C)CC2)C1 (stereo not given),91.8%
9,COC(=O)c1ccc(F)c(S(=O)(=O)Nc2ccc(C(N)=O)cc2)c1,8.532%
10,CC(C)CS(=O)(=O)CCNC(=O)Nc1cccc2ncccc12,3.388%
11,Cn1ccc(C(=O)Nc2nnc(-c3ccccn3)[nH]2)cc1=O,-6.589%
12,COCCn1ccc2c(cnc3nc(SC)nn32)c1=O,167%
13,CN1CCN(C2CCN(Cc3noc(C4CC4)n3)CC2)C1=O,10.17%
14,Cc1cc(C)nc(CN2CCOC(c3ccc(Cl)cc3)C2)n1 (stereo not given),-0.4936%
15,CN(CCOc1ccc(Br)cc1)Cc1cscn1,-4.62%
16,CCCn1[nH]cc/c1=N\C(=O)CN1CCc2c(nc(C(C)C)n2C)C1,-3.864%
17,Cc1oc(-c2nc(C#N)c(N(C)C)o2)cc1S(=O)(=O)N1CCCC1,17.91%
18,Cc1ccccc1-n1cnc(Cl)c1CO,94.22%
19,c1ccc(-c2nnc(CN3C[C@@H]4CC[C@H](C3)N(CC3CCC3)C4)o2)cc1,0.05664%
20,CCc1ncc2c(n1)CN(C(=O)CNC(=O)c1ccccc1)C2,27.82%
21,COc1cccc(CN2CC[C@H](c3nnc(-c4ccco4)o3)C2)c1,18.39%
22,O[C@@H]1CN(c2cnc3ccccc3n2)CC[C@H]1c1ccc2c(c1)OCO2,98.83%
23,CC(=O)Nc1nc(C(=O)NC(C)c2ccc(C#N)cc2)cs1 (stereo not given),80.7%
24,Cc1cccc(CNCc2c(C)nn(C)c2N2CCOCC2)n1,-8.764%
25,CCN1CCN(C(=O)c2ccc3c(c2)NC(=O)CN3)[C@H]2CS(=O)(=O)C[C@H]21,7.083%
